The supplement of paper PMC8728848
This is one part of a sample in which the strongest signals are shown more often than they occur.

Tests used:
Test in all cases: glycan array binding signal (z-score within array); higher = stronger binding
Conditions in all cases: glycan notation: IUPAC condensed, linker removed
[1] = molecular target: Fuc(a1-2)Gal(b1-3)GalNAc(b1-3)Gal(a1-4)Gal(b1-4)Glc
Method in brief: (§1)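 The Consortium for Functional Glycomics database supplied 3228 glycan arrays, of which those lacking an available protein sequence were dropped. The binding signal, a within-array Z-score, was averaged across arrays of the same protein sequence and across linkers. Negative scores can be read as non-binding.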

[2] = molecular target: Fuc(a1-2)Gal(b1-3)GlcNAc(b1-3)[Neu5Ac(a2-6)Gal(b1-4)GlcNAc(b1-6)]Gal(b1-4)Glc
Method in brief: as §1

[3] = molecular target: Fuc(a1-2)Gal(b1-4)GlcNAc(b1-2)Man(a1-3)[Fuc(a1-2)Gal(b1-4)GlcNAc(b1-2)Man(a1-6)]Man(b1-4)GlcNAc(b1-4)GlcNAc
Method in brief: as §1

[4] = molecular target: Fuc(a1-2)[Gal(a1-3)]Gal(b1-4)GlcNAc
Method in brief: as §1

[5] = molecular target: Fuc(a1-2)[Gal(a1-3)]Gal(b1-4)GlcNAc(b1-2)Man(a1-3)[Fuc(a1-2)[Gal(a1-3)]Gal(b1-4)GlcNAc(b1-2)Man(a1-6)]Man(b1-4)GlcNAc(b1-4)GlcNAc
Method in brief: as §1

[6] = molecular target: Fuc(a1-2)[Gal(a1-3)]Gal(b1-4)GlcNAc(b1-2)Man(a1-3)[Fuc(a1-2)[Gal(a1-3)]Gal(b1-4)GlcNAc(b1-2)Man(a1-6)]Man(b1-4)GlcNAc(b1-4)[Fuc(a1-6)]GlcNAc
Method in brief: as §1

[7] = molecular target: Fuc(a1-2)[GalNAc(a1-3)]Gal
Method in brief: as §1

[8] = molecular target: Fuc(a1-2)[GalNAc(a1-3)]Gal(b1-3)GlcNAc(b1-2)Man(a1-3)[Fuc(a1-2)[GalNAc(a1-3)]Gal(b1-3)GlcNAc(b1-2)Man(a1-6)]Man(b1-4)GlcNAc(b1-4)GlcNAc
Method in brief: as §1

[9] = molecular target: Fuc(a1-2)[GalNAc(a1-3)]Gal(b1-3)GlcNAc(b1-2)Man(a1-3)[Fuc(a1-2)[GalNAc(a1-3)]Gal(b1-3)GlcNAc(b1-2)Man(a1-6)]Man(b1-4)GlcNAc(b1-4)[Fuc(a1-6)]GlcNAc
Method in brief: as §1

[10] = molecular target: Fuc(a1-2)[GalNAc(a1-3)]Gal(b1-4)GlcNAc(b1-2)Man(a1-3)[Fuc(a1-2)[GalNAc(a1-3)]Gal(b1-4)GlcNAc(b1-2)Man(a1-6)]Man(b1-4)GlcNAc(b1-4)GlcNAc
Method in brief: as §1

[11] = molecular target: Fuc(a1-2)[GalNAc(b1-3)]Gal
Method in brief: as §1

[12] = molecular target: Fuc(a1-3)[Gal(b1-4)]GlcNAc
Method in brief: as §1

[13] = molecular target: Fuc(a1-3)[Gal(b1-4)]GlcNAc(b1-2)Man(a1-3)[Fuc(a1-3)[Gal(b1-4)]GlcNAc(b1-2)Man(a1-6)]Man(b1-4)GlcNAc(b1-4)GlcNAc
Method in brief: as §1

[14] = molecular target: Fuc(a1-3)[Gal(b1-4)]GlcNAc(b1-3)Gal(b1-3)[Fuc(a1-4)]GlcNAc
Method in brief: as §1

Gal(a1-4)Gal(b1-4)GlcNAc = molecular target: Gal(a1-4)Gal(b1-4)GlcNAc
Method in brief: as §1

Gal(b1-3)GlcNAc = molecular target: Gal(b1-3)GlcNAc
Method in brief: as §1

[15] = molecular target: Gal(b1-3)GlcNAc(b1-2)Man(a1-3)[GlcNAc(b1-4)][Gal(b1-3)GlcNAc(b1-2)Man(a1-6)]Man(b1-4)GlcNAc(b1-4)GlcNAc
Method in brief: as §1

[16] = molecular target: Gal(b1-3)GlcNAc(b1-3)Gal(b1-3)GlcNAc
Method in brief: as §1

[17] = molecular target: Gal(b1-3)GlcNAc(b1-3)Gal(b1-4)GlcNAc(b1-2)[Gal(b1-3)GlcNAc(b1-3)Gal(b1-4)GlcNAc(b1-6)]Man(a1-6)[Gal(b1-3)GlcNAc(b1-3)Gal(b1-4)GlcNAc(b1-2)Man(a1-3)]Man(b1-4)GlcNAc(b1-4)[Fuc(a1-6)]GlcNAc
Method in brief: as §1

[18] = molecular target: Gal(b1-3)GlcNAc(b1-3)Gal(b1-4)GlcNAc(b1-6)[Gal(b1-3)GlcNAc(b1-3)]Gal(b1-4)Glc
Method in brief: as §1

[19] = molecular target: Gal(b1-3)GlcNAc(b1-3)Gal(b1-4)[Fuc(a1-3)]GlcNAc(b1-6)[Gal(b1-3)GlcNAc(b1-3)]Gal(b1-4)Glc
Method in brief: as §1

[20] = molecular target: Gal(b1-3)[Fuc(a1-4)]GlcNAc(b1-6)GalNAc
Method in brief: as §1

Gal(b1-4)GlcNAc(b1-2)Man = molecular target: Gal(b1-4)GlcNAc(b1-2)Man
Method in brief: as §1

[21] = molecular target: Gal(b1-4)GlcNAc(b1-3)Gal(b1-4)GlcNAc(b1-3)Gal(b1-4)GlcNAc(b1-2)[Gal(b1-4)GlcNAc(b1-3)Gal(b1-4)GlcNAc(b1-3)Gal(b1-4)GlcNAc(b1-6)]Man(a1-6)[Gal(b1-4)GlcNAc(b1-3)Gal(b1-4)GlcNAc(b1-3)Gal(b1-4)GlcNAc(b1-2)Man(a1-3)]Man(b1-4)GlcNAc(b1-4)[Fuc(a1-6)]GlcNAc
Method in brief: as §1

[22] = molecular target: Gal(b1-4)GlcNAc(b1-3)Gal(b1-4)GlcNAc(b1-3)Gal(b1-4)GlcNAc(b1-3)Gal(b1-4)GlcNAc(b1-2)[Gal(b1-4)GlcNAc(b1-3)Gal(b1-4)GlcNAc(b1-3)Gal(b1-4)GlcNAc(b1-3)Gal(b1-4)GlcNAc(b1-6)]Man(a1-6)[Gal(b1-4)GlcNAc(b1-3)Gal(b1-4)GlcNAc(b1-3)Gal(b1-4)GlcNAc(b1-3)Gal(b1-4)GlcNAc(b1-2)Man(a1-3)]Man(b1-4)GlcNAc(b1-4)[Fuc(a1-6)]GlcNAc
Method in brief: as §1

B1: PX9937F-bfa-516-16-516 (Bacteroides fragilis) (protein)
chain: LDIDPTSSIADSNYWKTEAQFSTFNVGLHALLRECSFNFFLLGEPRADIYGDVPFGGEATQGMERLPFNTINKENTGISNFAGMYKVINQINLMIAKTKETTVLSEAGKNYYLGEAYGMRAYLYFHLLRSWGDVILYLDYTNGASLDLSNLSKAASPAEEVMKQIKEDITASEKGFGSDYSFKYGRYYWSMAATQMLKGEVYLWSGRQMGGGTADYTTAKTALQSIVSNANVSLQDDFSKVFAYNNKDNSEIIFSIRNAKDEYNMWDDRFRQNLVPQQAYMTSTYCNKEGVSFKDLPEGQLNGLIRLQIRYDLYNKAFRDGDTRKDASMTAVYQKQQDGTVKYIAPFCNKYQGVLLDGASQRSFLNDYPIYRYADCLLLLAEAKALLGEDPTAEINQVRERAYGKEFFEANKATLAYPNDKGDFYTDNKYMSGDEDPLEAILKERMREFMFEGKRWYDLRLLGADYVTKRTSAVATRLLWPINESVLTDNPALKQTPGYQN
[1]
  glycan array binding signal (z-score): 0.493
[2]
  glycan array binding signal (z-score): -0.097
[3]
  glycan array binding signal (z-score): -0.256
[4]
  glycan array binding signal (z-score): -0.012
[5]
  glycan array binding signal (z-score): 1.48
[6]
  glycan array binding signal (z-score): -0.006
[7]
  glycan array binding signal (z-score): -0.222
[8]
  glycan array binding signal (z-score): -0.141
[9]
  glycan array binding signal (z-score): -0.135
[10]
  glycan array binding signal (z-score): 2.69
[11]
  glycan array binding signal (z-score): 1.64
[12]
  glycan array binding signal (z-score): -0.071
[13]
  glycan array binding signal (z-score): -0.045
[14]
  glycan array binding signal (z-score): -0.161
Gal(a1-4)Gal(b1-4)GlcNAc
  glycan array binding signal (z-score): -0.077
Gal(b1-3)GlcNAc
  glycan array binding signal (z-score): -0.207
[15]
  glycan array binding signal (z-score): 0.179
[16]
  glycan array binding signal (z-score): -0.041
[17]
  glycan array binding signal (z-score): 7.79
[18]
  glycan array binding signal (z-score): -0.142
[19]
  glycan array binding signal (z-score): -0.388
[20]
  glycan array binding signal (z-score): 1.88
Gal(b1-4)GlcNAc(b1-2)Man
  glycan array binding signal (z-score): -0.006
[21]
  glycan array binding signal (z-score): 4.38
[22]
  glycan array binding signal (z-score): 3.95
